Screening data as filed in PubChem.
Only some compounds are listed: those with a hit (about 3% of all), similar ones and a draw of the others.
VDR inhibitor: inhibitors of human vitamin D receptor; VDR-SRC2-3 peptide fluorescence polarization, 2 h; Potency, µM, for inactives: max response, negative = inhibition, actives largely listed as inhibitors; 400,000 compounds, 0.93% hits; AID 504847
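VDR–SRC2-3 interaction, FP format. Cmpds 23 nl via pintool, brief spin, 2 h ambient incubation.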
PLK1 PBD block: blocks phosphopeptide binding to human PLK1 polo-box domain; Potency, µM, inactives show max response, negative = inhibition, most hits filed as inhibitors; P53350; Plk1 PBD binding of FITC phosphopeptide, fluorescence polarization; 360,000 compounds, 2.8% hits; AID 720504; also: series mostly up to about 57 µM; nearly all actives have a fitted effect of over 65% in size
12-LOX inh: blocks human arachidonate 12S-lipoxygenase; purified 12hLO, xylenol orange hydroperoxide absorbance; Potency, µM (doses to about 108 µM), for inactives: at the top dose activity change, negative = inhibition, usual class: inhibitors; 580,000 compounds, 1.1% hits; AID 1671190
Target sequence (P18054 whole entry, looked up): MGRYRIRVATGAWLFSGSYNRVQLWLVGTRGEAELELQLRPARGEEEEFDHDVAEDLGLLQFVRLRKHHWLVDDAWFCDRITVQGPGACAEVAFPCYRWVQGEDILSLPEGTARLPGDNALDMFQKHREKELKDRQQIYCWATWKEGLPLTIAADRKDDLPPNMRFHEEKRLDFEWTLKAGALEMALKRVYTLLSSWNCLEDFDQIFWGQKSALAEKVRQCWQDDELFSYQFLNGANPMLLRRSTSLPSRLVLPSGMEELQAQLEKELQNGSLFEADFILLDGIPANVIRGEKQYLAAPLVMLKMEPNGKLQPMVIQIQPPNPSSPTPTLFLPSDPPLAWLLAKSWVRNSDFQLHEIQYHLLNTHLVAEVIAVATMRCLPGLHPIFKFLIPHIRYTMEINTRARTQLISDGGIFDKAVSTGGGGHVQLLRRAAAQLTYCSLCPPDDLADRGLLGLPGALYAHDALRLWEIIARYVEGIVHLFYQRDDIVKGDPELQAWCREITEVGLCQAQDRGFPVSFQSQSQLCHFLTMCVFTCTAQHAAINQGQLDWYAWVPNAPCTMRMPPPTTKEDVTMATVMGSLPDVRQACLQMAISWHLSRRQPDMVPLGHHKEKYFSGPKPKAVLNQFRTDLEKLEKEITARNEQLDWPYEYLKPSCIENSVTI
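Purified human 12hLO at 150 nM in 25 mM Hepes, 0.01% Triton X-100, pH 7.0, preincubated 15 min at room temperature with compound. Reaction started with 40 uM arachidonic acid, 30 min at room temperature. Hydroperoxide measured by Fe-xylenol orange, 573/405 nm absorbance ratio.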
GCN5L2 inh: inhibitors of human GCN5L2 histone acetyltransferase; GCN5L2 HAT assay, ThioGlo1 CoA-SH fluorescence; 390,000 compounds, 0.21% hits; Q92830; Potency, µM (doses to about 58.9 µM), for inactives: top-dose activity change, negative = inhibition, actives largely listed as inhibitors
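GCN5L2 (20 nM) in 50mM HEPES pH 7.5, 0.1mM EDTA, 0.01% Tween-20 preincubated 15 min with compounds at room temperature. Reaction started with H3(1-25) 75uM, acetyl-CoA 70uM, ThioGlo1 50uM; CoA-thiol fluorescence (Ex340/Em540) read at 0 and 20 min.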
Starred values were filed as active, the others as inactive; i = inactive; ? = inconclusive; . = not tested or not shown. Calls follow the shape of the dose curve; as a rule, active = well fitted curve in the direction sought with a large enough effect; inconclusive = small, poorly fitted or top-dose-only effect, or another doubt; inactive = no such curve, though single readings can be large; an effect the other way counts as inactive or inconclusive. % is scaled to controls: 0 for no effect and ±100 for the full control effect; potency is read from the fitted curve at half-maximal effect.

SMILES | VDR inhibitor | PLK1 PBD block | 12-LOX inh | GCN5L2 inh
CC(C)=CC[C@@H](O)C1=CC(=O)c2c(O)ccc(O)c2C1=O | 1.8µM* | . | 2.2µM* | 25µM*
Cc1cccc(NC(=O)CN2CCN(C(=O)CC(C)NC(=O)c3ccccc3)CC2)c1C (stereo not drawn) | . | . | 34% | .
COc1ccc(CCN2C(=O)C3C(C2=O)C2C=CC3C23CC3)cc1OC (stereo not drawn) | 2% | 24µM* | 0% | -3%
CC(C)n1nc(OC(C)(C)C(=O)NCCOc2ccccc2)c2cc(CN3CCOCC3)ccc21 | . | . | 10% | .
Cc1cc(Cl)ccc1Oc1ccc(S(=O)(=O)N2CCCC2)cn1 | . | . | 25% | .
S=c1[nH]nc(-c2ccncc2)n1/N=C/C(Cl)=C\c1ccccc1 | -22% | 6.7µM* | ? | 18%
O=Cc1cn(-c2ccccc2)nc1-c1ccc(F)cc1 | -3% | 0% | 17% | -2%
Cc1ccc(S(=O)(=O)N2[C@@H](c3ccc(C#N)cc3)C(C(=O)O)=C[C@H]2CC2CCCC2)cc1 | ? | 30µM* | ? | -9%
CCOc1ccc(-c2nc(N)ncc2-c2ccc(OC)cc2)c(O)c1 | 5% | -2% | -30% | -10%
COC(=O)c1ccc(OC(=O)/C=C/c2ccc(Br)o2)cc1 | . | . | 11µM* | .
O=C(/C=C/c1ccccc1)Nc1ccc2c(c1)CCC2 | . | . | -6% | .
CC(c1ccccc1)N(C)C(=O)CSc1cc(C(=O)NC2CC2)c2ccccc2n1 (stereo not drawn) | . | . | 2% | .
Oc1ccc(/C=N/n2c(C3CCCCC3)n[nH]c2=S)c(O)c1 | -18% | ? | 0% | -4%
CCOC(=O)N(CC)OC(=O)Nc1ccc(Cl)cc1 | -24% | 8.4µM* | -21% | -8%
Nc1cccc2c1C(=O)N(C(=O)/C=C/c1cccc(F)c1)C2=O | 40µM* | ? | ? | -9%
Cc1ccc(C)c(OCC(O)Cn2nc(-c3ccco3)oc2=O)c1C (stereo not drawn) | . | . | 1% | .
CCCCN1CC(=O)N2[C@@H]3c4cc(OC)ccc4OC[C@@H]3[C@H](C(=O)OCC)[C@]2(C)C1=O | ? | 24µM* | 10% | .
CN(Cc1cccc(F)c1)C(=O)CCNC(=O)Nc1ccccc1 | . | . | 2% | .
c1coc(Cn2c(-c3ccco3)nc3ccccc32)c1 | 9% | -7% | 8% | -4%
CCOC(=O)c1c(C)n(C)c2ccc(OC(=O)c3ccc([N+](=O)[O-])cc3)cc12 | 8% | 2% | -18% | 8.9µM*
COc1ccc(-c2c(C(F)(F)F)[nH]n3c(=O)cc(-c4ccccc4)nc23)cc1 | -3% | ? | 11µM* | -26%
Cc1ccc(CNC(=O)c2cn(C3CCCCC3)c(=O)c3c2c2ccccc2n3C)o1 | 79µM* | ? | -5% | -19%
CCc1nc2c(OCCC3CCCCC3)cccn2c1N(C)C(=O)C1CC1 | . | -9% | . | .
Cc1ccccc1-c1nccc(-n2ccnc2)n1 | ? | . | 7.9µM* | ?
CCc1sc(C(=O)OCC(=O)c2ccc3c(c2)OCCO3)cc1C | . | . | -3% | .
SMILES | VDR inhibitor | PLK1 PBD block | 12-LOX inh | GCN5L2 inh
COCCCNc1nc2c(c(=O)[nH]c(=O)n2C)n1CC(O)COc1ccccc1C (stereo not drawn) | -15% | 24µM* | 1% | -4%
FC(F)(Cl)c1nnc2ccc(Sc3ccccn3)nn12 | -10% | 21µM* | 1% | -7%
Cc1ccccc1NC(=O)CN1C(=O)CSc2ccc(S(=O)(=O)N3CCCC3)cc21 | 0% | -15% | 9% | -3%
COCCCNC(=O)CSc1nc2ccccc2c(=O)n1CCCN1CCCCC1 | -10% | -8% | 2% | 1%
Cc1ccc(C(=O)OCC(=O)c2ccc(-c3ccccc3)cc2)s1 | . | . | -45% | .
Cc1c(OCc2ccc(C(=O)O)cc2)ccc2c(-c3ccccc3)cc(=O)oc12 | 79µM* | ? | ? | -18%
CCOC(=O)C(=O)Nc1c(C(=O)Nc2ccc(C)cc2)oc2ccccc12 | . | . | -26% | .
O=C(Nc1nc2c(s1)CN(Cc1ccccc1)CC2)c1c(F)cccc1F | 12% | 21µM* | i | -3%
CN(C)CCNC(=O)CNc1nc(Cl)nc2nc[nH]c12 | . | . | -7% | .
O=[N+]([O-])c1cccc(OCc2cn3cccnc3n2)c1 | -3% | 27µM* | 11% | -7%
CCOC(=O)C1CCCN(C(=O)CCNS(=O)(=O)c2ccc3c(c2)CCC(=O)N3)C1 (stereo not drawn) | ? | 17µM* | 0% | 0%
CC(C)N1CCC(NC(=O)c2ccc3ccccc3c2)CC1 | . | . | -28% | .
Cc1ccc(-c2csc(Nc3ccccn3)n2)cc1C | . | . | 32µM* | .
CN(C)c1ccc(NC(=O)Nc2ccc3c(c2)c(=O)n(C)n3-c2ccccc2)cc1 | . | -8% | ? | .
